Beta2AR agonist: human beta-2 adrenergic receptor agonism by FAP; P07550; Am2.2-beta2AR cells, FAP receptor internalization, flow cytometry; response, % (no concentration beside the values); actives 0.43% (n = 340,000);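 active = response above a set limit, near 3 SD of response in nonfluorescent compounds, cut at about 42% in these data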
Target sequence (P07550 whole entry, looked up): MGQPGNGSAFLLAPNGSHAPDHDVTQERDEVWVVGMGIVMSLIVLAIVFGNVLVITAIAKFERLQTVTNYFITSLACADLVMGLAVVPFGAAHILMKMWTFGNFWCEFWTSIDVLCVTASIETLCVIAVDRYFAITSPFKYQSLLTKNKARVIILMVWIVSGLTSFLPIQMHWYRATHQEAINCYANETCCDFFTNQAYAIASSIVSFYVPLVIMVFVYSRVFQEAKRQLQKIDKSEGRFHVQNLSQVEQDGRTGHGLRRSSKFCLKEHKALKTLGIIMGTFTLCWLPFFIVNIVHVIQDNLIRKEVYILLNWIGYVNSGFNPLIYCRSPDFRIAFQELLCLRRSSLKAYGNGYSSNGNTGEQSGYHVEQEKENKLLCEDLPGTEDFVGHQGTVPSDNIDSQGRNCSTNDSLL
ABHD5 PLIN5 PPI: blocks binding of human ABHD5 to perilipin-5; inhibition, % at 4 µM; Q00G26+Q8WTS1; Split G. princeps luciferase complementation, luminescence, 4 h; AID 602281; actives 0.78% (n = 360,000);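 active = inhibition above the mean inhibition across every tested compound plus 3 SD, cut at about 22% in these data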
TLR4-MyD88 BLA: TLR4-MyD88 interaction inhibition in cells; O00206+Q99836; HeLa CL3-4 TLR4/MyD88 BLA complementation, FRET ratio; inhibition, % at 8.4 µM; actives 0.18% (n = 200,000); AID 861; in the data active = inhibition above about 25%
Granule exo inh: lytic granule exocytosis inhibition | TALL-104 LAMP-1 surface exposure, flow cytometry; cells stimulated with thapsigargin and PMA | inhibition, % at 10 µM | actives 0.66% (n = 360,000) | AID 651702;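 active = inhibition above about 55%, limit read from the data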
NOD2-RIPK2 inh: NOD2-RIPK2 protein interaction inhibition. actives 0.38% (n = 360,000). inhibition, % at 4.98 µM. CHO BLA complementation NOD2-RIPK2, CCF4 ratio. O43353; in the data active = inhibition above about 21%
TLR9-MyD88 block: TLR9-MyD88 interaction inhibition; Q9NR96+Q99836; CHO BLA complementation TLR9-MyD88, CCF4 FRET ratio; inhibition, % at 4.98 µM; actives 0.21% (n = 340,000);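 active = inhibition above the mean over all tested compounds plus 3 SD, cut at about 21% in these data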
TLR4-MyD88 conf: TLR4-MyD88 interaction inhibition confirmed; actives 50% (n = 350); HeLa CL3-4 BLA complementation, CCF4 FRET ratio; inhibition, % at 8.4 µM; shares compounds with TLR4-MyD88 BLA;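 active = mean inhibition across three repeat runs above about 25% carried over from the earlier screen, limit read from the data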
BLA inh HeLa: beta-lactamase inhibition flagged in TLR4-MyD88 counter-screen; shares compounds with TLR4-MyD88 BLA; HeLa BLA reporter, CCF4 FRET ratio; inhibition, % at 8.4 µM; actives 63% (n = 350);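 active = mean inhibition over three repeats above about 26% taken from the earlier screen, limit read from the data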;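 also: HeLa cells stably expressing beta-lactamase reporter as counterscreen for TLR4-MyD88 inhibitors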
A number is an active result; i = inactive; nt = no result shown. This is a sample that favours compounds with a hit; in the whole collection about 2% have one here.

SMILES	Beta2AR agonist	ABHD5 PLIN5 PPI	TLR4-MyD88 BLA	Granule exo inh	NOD2-RIPK2 inh	TLR9-MyD88 block	others
COc1ccc(Cl)cc1C(=O)Nc1ccccc1N1CCN(C)CC1	i	i	i	i	i	i
O=C(Cn1cccn1)N1CCCC(N2CCN(c3ccccc3F)CC2)C1 (configuration not stated)	i	i	nt	i	i	i
COC(=O)C[C@H]1C=C[C@@H](NC(=O)Nc2c(C)noc2C)[C@@H](CO)O1	nt	i	nt	i	i	nt
O=C(NCc1ccc2c(c1)OCO2)C1CC(=O)N(c2ccc(F)cc2)C1 (configuration not stated)	i	i	25	i	i	i	TLR4-MyD88 conf=i;BLA inh HeLa=i
Nc1c(Cl)cc(C2=NCCn3c2c2ccc([N+](=O)[O-])cc2[n+]3[O-])cc1Cl	i	i	nt	82	i	i
CN(C)CC(CCC(CN(C)C)C(=O)c1ccccc1)C(=O)c1ccccc1 (configuration not stated)	i	41	nt	i	60	i
COc1ccc(OC)c(C2=Nn3c(nnc3-c3cc(OC)c(OC)c(OC)c3)SC2)c1	i	i	i	i	i	i
CC(C)C[C@@H]1NC(=O)[C@H](Cc2ccccc2)N(C)C(=O)[C@H](C)NC(=O)c2ccccc2NC(=O)[C@H](Cc2ccc(O)cc2)N(C)C1=O	i	i	nt	i	i	i
O=C1c2cccc3c([N+](=O)[O-])ccc(c23)C(=O)N1c1nccs1	i	i	93	85	89	79	TLR4-MyD88 conf=92;BLA inh HeLa=114
O=C(OCn1ncc(Br)c(Br)c1=O)c1ccc(F)cc1	78	i	i	64	74	35
NC(CSC(c1ccccc1)(c1ccccc1)c1ccc2c(c1)OCO2)C(=O)O (configuration not stated)	nt	i	nt	i	i	i
CC[n+]1c(/C=C/c2ccc(OC)c(OC)c2)ccc2ccccc21	i	i	nt	i	i	i
COc1cc(/C=C(\CCC(=O)O)c2nc3ccccc3s2)ccc1OCC(=O)Nc1c(Cl)cccc1Cl	i	i	nt	i	i	i
Cc1ccc(S(=O)(=O)N2CCN(C(=O)/C=C/c3ccco3)CC2)cc1	i	i	i	i	i	i
CCOC(=O)c1c(C)[nH]c(C(=O)COC(=O)/C=C/c2ccc3c(c2)OCO3)c1C	53	i	i	i	i	i
CN(C)C=Nc1c(Br)cc(Br)c2nonc12	i	i	25	i	i	i	TLR4-MyD88 conf=i;BLA inh HeLa=35
COc1ccc(OC)c(/C=N/NC(=O)c2[nH]nc3c2CCc2ccccc2-3)c1	i	i	i	i	i	i
COc1ccccc1-c1cn(CC[C@@H]2CC[C@H](NC(=O)C3CCC3)[C@@H](CO)O2)nn1	nt	i	nt	i	i	nt
CN(C)c1nc(C=C(C#N)C#N)c(Cl)n1-c1ccc(F)cc1	52	i	35	i	i	i	TLR4-MyD88 conf=27;BLA inh HeLa=i
O=C(NC1CCCCCC1)c1ccc(CS(=O)(=O)Cc2ccccc2F)o1	i	i	nt	i	i	i
COc1ccc(C(=O)Cn2cc[n+](C)c2)cc1	i	i	nt	i	i	i
CCNC(=O)c1cc2c(=O)n3cccc(C)c3nc2n(Cc2ccc(C)cc2)c1=N	50.8	i	i	i	i	i
CCN(CC)c1ccc(/C=C(\C#N)c2nc(-c3cccs3)c(NC(C)=O)s2)cc1	nt	nt	28	nt	nt	nt	TLR4-MyD88 conf=28;BLA inh HeLa=51
CC1(C(=O)Nc2cccc(Oc3ccccc3)c2)CCN1C1Cc2ccccc2C1 (configuration not stated)	nt	i	nt	i	i	nt
Cc1cccc(NC(=O)c2nc[nH]c2C(=O)N[C@@H](C)CO)c1	nt	i	nt	i	i	i
N=c1c2c(-c3ccccc3)c(-c3ccccc3)n(Cc3ccccc3)c2ncn1CCCn1ccnc1	i	i	i	i	i	i
O=C(O)c1cc(N2N=C(C(F)(F)F)/C(=C/C=C/c3ccco3)C2=O)ccc1Cl	i	22	i	i	i	i
Cc1cc(C)cc(C(O)c2ncc(-c3cccc(C(F)(F)F)c3)[nH]2)c1 (configuration not stated)	nt	i	nt	i	i	nt
